Reference: PubChem BioAssay (NCI)
Compounds without any hit were thinned out: in the full panel of roughly 83,000, 20% have a hit.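 Single-concentration screen, 48 h exposure, 96-well plates. Endpoint: percent growth. Below 10 = active.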 A number with no mark means an inactive call.

Each molecule was assayed on HCT-15 colon (assay: NCI-60 one-dose screen, 48 h (100 = growth as untreated, 0 = no growth, -100 = all killed)). Settings: 10 µM.
Description: Growth inhibition of the HCT-15 human tumor cell line is measured as a screen for anti-cancer activity. Cells are grown in 96 well plates and exposed to the test compound for 48 hours. Compounds are tested at a single concentration, which is 10^-5 M for most compounds. The reported endpoint is percent growth (GI% or GIPRCNT), where numbers from 0 - 100% represent growth inhibition, and numbers from -100% - 0 represent cell death. For example, a value of 40 represents 60% growth inhibition. A value of 0 means no net growth occurred over the course of the experiment. A value of -40 indicates 40% of cells at the beginning of the experiment died by the end of the experiment. A value of -100 means all cells are dead at the end of the experiment.
NCI-60 Human Tumor Cell Lines Screen was performed using the standard one-dose NCI protocol, which is described in more detail at https://dtp.cancer.gov/discovery_development/nci-60/default.htm.
Compounds with GIPRCNT values below 10 were considered active. Activity score was based on GIPRCNT using the following formula: […]
Score is 0 for GIPRCNT values of 100 or above, 50 for GIPRCNT values of 0, and 100 for GIPRCNT values of -100.

Row | Compound | growth
1 | O=[N+]([O-])c1ccc(Cl)c(S(=O)(=O)O)c1 | 96.6%
2 | CC(C)=C(NC(=O)c1ccccc1)C(=O)O | 104%
3 | O=[N+]([O-])c1ccc(CO)cc1 | 98%
4 | Cc1ccc(C(=O)N/N=C/c2ccc3c(c2)OCO3)cc1 | 91.6%
5 | O=C(O)CCCCNC(=O)c1ccccc1 | 102%
6 | COc1ccc(OC)c(/C=C2\CCc3ccccc3C2=O)c1 | 24.3%
7 | O=C(O)c1cccc([N+](=O)[O-])c1O | 99.9%
8 | COc1ccccc1N=Nc1c(O)ccc2cc(S(=O)(=O)O)ccc12 | 107%
9 | CO[C@H]1C[C@@H]2CC[C@@H](C)[C@@](O)(O2)C(=O)C(=O)N2CCCC[C@H]2C(=O)O[C@H]([C@H](C)C[C@@H]2CC[C@@H](O)[C@H](OC)C2)CC(=O)[C@H](C)C=C(C)[C@@H](O)[C@@H](OC)C(=O)[C@H](C)C[C@H](C)/C=C/C=C/C=C1C | 42.7%
10 | O=C1C=C(O)C(=O)C=C1O | 107%
11 | CC(=O)CC(=O)N(C)C | 95.1%
12 | S=C1NCc2cncnc2N1 | 95.4%
13 | C=CCCCCCCCCCOC(C)=O | 114%
14 | Nc1ccc(N=Nc2ccc(O)cc2)c(N)n1 | 64.5%
15 | C/C(=N\NC(=O)c1ccccc1N)c1ccccc1O | 26.5%
16 | CCOC(=O)C1=C(C)NC(=O)NC1c1cccs1 (stereo not given) | 103%
17 | O=C(CS)Nc1ccc2ccccc2c1 | 75.9%
18 | O=[N+]([O-])c1ccc(N=Nc2ccccc2)cc1 | 100%
19 | COc1cc2c3c(n(C)c(=O)c2cc1OC)-c1cc2c(cc1C3=O)OCO2 | 81%
20 | O=C(CC(=O)c1ccccc1O)c1ccccc1 | 74.4%

Row | Compound | growth
21 | CCCCC(=O)c1ccc(OC)cc1 | 91.3%
22 | CC(C)(O)C#CC#CC(C)(C)O | 97.7%
23 | C/C(=C\c1ccc([N+](=O)[O-])cc1)C(=O)O | 103%
24 | S=C1CCCCCN1 | 100%
25 | S=c1[nH]ccn1-c1ccccc1Cl | 107%
26 | CN(C)c1ccc2oc(=O)c3ccccc3c2c1 | 101%
27 | CCOc1ccccc1/C=N/Nc1nc2ccccc2o1 | 76.3%
28 | C1CNC(C2=NCCN2)=N1 | 108%
29 | Brc1cnc2ccccc2c1 | 101%
30 | C=C1CC/C=C(\C)C(=O)C[C@@H]2[C@@H]1CC2(C)C | 99%
31 | Cc1cc2nc(CC(=O)c3cccc([N+](=O)[O-])c3)c(=O)[nH]c2cc1C | 77%
32 | CC(=O)c1cc2c(cc1F)C(C)(C)CCC2(C)C | 100%
33 | COC(=O)C(C)Oc1ccc(OC#N)cc1 (stereo not given) | 99.7%
34 | CCC(C)(O)c1ccc(C)cc1 (stereo not given) | 107%
35 | NCCCN | 101%
36 | CC(=O)OCC(=O)[C@@]1(O)CC[C@H]2[C@@H]3CC[C@@H]4C[C@H](O)CC[C@]4(C)[C@H]3C(=O)C[C@@]21C | 106%
37 | O=[N+]([O-])c1ccc(N=Nc2ccc(O)c3ccccc23)cc1 | 41.2%
38 | O=C(Cc1ccc(OCc2ccccc2)cc1)NCc1ccc2c(c1)OCO2 | 48.9%
39 | O/N=C/c1ccc(O)cc1O | 89.9%
40 | COc1ccc(C2(O)CCCCC2)cc1 | 112%
